Source: PubChem BioAssay
This excerpt belongs to a sample that is enriched for hits.
Pf apPOL block: Pf-apPOL DNA polymerase inhibition | Recombinant Pf-apPOL, molecular beacon fluorescence, 1.5 h | inhibition, % at 10 µM | 210,000 compounds, 0.25% hits | AID 1794808
mHTT-CaM PPI inh: disrupts binding of mutant huntingtin to calmodulin; AID 1671202; AlphaScreen His-mHTT/GST-CaM binding, luminescence; inhibition, % at 15 µM; 190,000 compounds, 3.6% hits;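 also: 0% = both proteins with DMSO and 100% = one protein alone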
* marks the source's active call; other numbers are inactive results; . = no result given; + = active, no number. Rule as the data show it: active = inhibition above about 50%; inactive = the rest.

SMILES	Pf apPOL block	mHTT-CaM PPI inh
CSc1ccc(C2Nc3ccccc3NC3=C2C(=O)CC(c2cccs2)C3)cc1 (stereo unspecified)	-11	54*
Cc1ccc(C2CC(c3ccccc3)=NN2C(=O)CN2CCC(C(N)=O)CC2)cc1 (stereo unspecified)	-8	80*
CCOC(=O)c1cccc(NC(=O)N2CCC3(CC2)Nc2ccccc2-n2cccc23)c1	-5	66*
Cn1ccnc1SCc1cc(=O)c(OC(=O)c2ccc3c(c2)OCO3)co1	2	-7
O=C1C2=C(Nc3ccccc3SC2c2ccc(Br)cc2)c2ccccc21 (stereo unspecified)	.	70*
Cc1cc(C2CCCN2Cc2ccc(C)s2)no1 (stereo unspecified)	-5	-8
N#Cc1ccc(C(=O)N2CCCC(c3ccnc(Nc4ccccc4F)n3)C2)cc1 (stereo unspecified)	0	0
CCOc1ccc(N=Cc2ccc(N(CC)CC)cc2O)cc1	2	7
Oc1c(C(Nc2ccccn2)c2ccccc2F)ccc2cccnc12 (stereo unspecified)	-1	100*
O=[N+]([O-])c1cccc(C2NCCC3(O)CCCCC23)c1 (stereo unspecified)	0	-13
O=C(CCC(=O)N1CC2CCCN2c2ccccc21)NCc1cccs1 (stereo unspecified)	-1	28
O=C(C1CCN(c2nnc(-c3ccccc3)o2)CC1)N1CCC(Cc2ccccc2)CC1	-7	70*
COc1ccc(-c2ccccc2)cc1NCc1ccc(OC)c(OC)c1	-6	73*
COc1ccc(C(=O)Nc2ccccc2C(=O)Nc2ccccc2C(=O)O)cc1	-7	84*
COc1ccccc1NC(=O)c1c(NCc2ccncc2)sc2c1CCC(C)C2 (stereo unspecified)	-18	100*
COc1ccc(N2C=C(C(=O)N3CCCC3)S(=O)(=O)c3ccc(C)cc32)cc1	2	3
O=C1CC2(CCCC2)C(=O)N1CCNc1ncccc1C(F)(F)F	-18	.
CCCCC(=O)NC(c1cccs1)c1cc([N+](=O)[O-])c2cccnc2c1O (stereo unspecified)	9	96*
Cc1cc(O)cc2c1C(=O)C(=Cc1cc3ccccc3o1)O2	-2	55*
CCOC(=O)NC(NCCc1ccc(OC)c(OC)c1)(C(F)(F)F)C(F)(F)F	4	.
CCOc1cc(C2C(C#N)=C(N)Oc3n[nH]c(-c4ccccc4)c32)ccc1O (stereo unspecified)	-2	28
CC(C)c1cc(C2CCCN2C(=O)c2cccs2)on1 (stereo unspecified)	-5	-8
COc1ccc(C(=O)Nc2c3c(nn2C(C)(C)C)CSC3)cc1	-2	23
Cc1ccnc(NC(=O)Nc2ccc(F)cc2)c1	-8	-1
CCCN1C(=O)Cc2ccccc2C1C(=O)NCc1ccc(F)cc1 (stereo unspecified)	-2	-7
SMILES	Pf apPOL block	mHTT-CaM PPI inh
CCCCNC(=O)O[C@H]1CC[C@@]23CCCN2C(=O)CCC[C@H]3C1	-2	2
Cc1ccc(-c2nn(CC(=O)Nc3ccc(F)cc3)c(=O)c3ccccc23)cc1	-11	-1
CCN1CCN(C(=O)c2cc3sc(C)c(CN4CCOCC4)c3[nH]2)CC1	0	8
Cc1cccnc1NS(=O)(=O)c1ccc2[nH]c3c(c2c1)CCCC3	-6	12
N#Cc1c(N=Cc2ccccc2O)oc(-c2ccoc2)c1-c1ccco1	-1	39
COc1ccccc1NC(=O)c1ccc2c(c1)-c1ccccc1C2=O	0	2
CCOc1ccc(C(=O)Nc2ccc(-c3nc4ncccc4o3)cc2)cc1	-2	1
CCN(C)c1nc(-c2ccccc2Cl)c2c(N)n(-c3ccccc3)nc2n1	0	20
CC(=O)N1CCN(c2ccc(NC(=O)COc3ccc(Cl)cc3Cl)cc2)CC1	-16	50*
CC1=C(C(=O)Nc2cccc(C(F)(F)F)c2)C(c2ccncc2)C2=C(CCCC2=O)N1 (stereo unspecified)	-1	-1
Cn1nc(COCc2ccccc2F)c2c1CCN(C(=O)c1ccccc1)C2	-4	7
CCOc1cc2c(c([N+](=O)[O-])c1)NC(c1ccc([N+](=O)[O-])cc1)C1CC=CC21 (stereo unspecified)	1	50*
CCOC(=O)Cn1cnc2c(-c3ccccc3C)csc2c1=O	0	-14
Cc1[nH][nH]c(=O)c1C1=NC(C)(C)Cc2ccccc21	-3	-1
O=C(NCc1cccnc1)c1nc(-c2ccc(Cl)cc2)n2c1CCCCC2	0	21
COc1ccc(Nc2ccc(OC)cc2)cc1	-6	90*
Cc1ccc2c(c1)-c1c(ssc1=S)C(C)(C)N2C	.	93*
COc1ccc(-c2cn3ccn(-c4ccc(C)cc4C)c(=O)c3n2)cc1	-2	-6
Oc1ccc(/C=N/Nc2nccnc2Cl)c(O)c1	.	+
Cc1ccc(-c2nnc(N3CCC(C(=O)NCc4ccccc4)CC3)o2)cc1	-2	6
Cc1cc(C)cc(NC(=O)N2CCC3(CC2)Nc2cc(F)ccc2-n2cccc23)c1	2	71*
COc1ccc(C2=NN(CC(=O)NCc3ccccn3)C(=O)CC2)cc1	-17	25
Cn1cc(CN2CCC(C(=O)NCc3ccco3)CC2)c2cc(Cl)ccc21	-3	25
Cc1cccc(CNC(=O)c2nn(C)c3c2CN(C(=O)c2c(F)cccc2F)CC3)c1	-7	-8
Cc1ccc(C2=NC(=O)/C(=C\c3cc(O)c(O)c(Br)c3)S2)cc1	10	95*
SMILES	Pf apPOL block	mHTT-CaM PPI inh
CCc1ccc(C2=NC(C(C)C)NC(c3cc(Cl)ccc3O)C2)cc1 (stereo unspecified)	-2	22
O=C(Cc1ccc(F)cc1)N(CCCn1ccnc1)c1nc2c(Cl)cccc2s1	4	91*
Cc1nc(-c2ccncc2)nc2c1CCC(=O)N2CCC1=CCCCC1	6	13
COc1ccc(CCNC2=CC(=O)OC23CCCCC3)cc1OC	0	3
COc1cc(C=C2Oc3c(ccc4c3CN(Cc3ccccn3)CO4)C2=O)cc(OC)c1OC	-36	100*
CC(C)(C)c1ccc(C(=O)N2CCC3(C2)NC(=O)N(Cc2ccccc2)C3=O)cc1 (stereo unspecified)	-6	32
CCCCOc1ccc(CNc2ccc3c(c2)OCO3)cc1	0	92*
O=C1CC(NCc2ccccn2)C(=O)N1c1ccc(F)cc1 (stereo unspecified)	-2	100*
CCOc1cccc2c1NC(c1ccc(C(=O)O)cc1)C1CC=CC21 (stereo unspecified)	-6	63*
C=C1CCN([C@@H](CC(C)C)C(=O)N2CCOCC2)S(=O)(=O)c2ccccc21	-1	9
Cc1ccc(CNC(=O)CCc2conc2-c2ccc(F)cc2)o1	2	7
Cc1cc(OCc2nc(-c3ccncc3)no2)ccc1Cl	-58	-9
O=C(c1cnn2c(C(F)(F)F)cc(-c3ccco3)nc12)N1CCCC1c1cccc(F)c1 (stereo unspecified)	-5	11
Cc1ccc(Cl)cc1NC(=O)CC(NCCCOC(C)C)C(=O)O (stereo unspecified)	-7	-10
CCS(=O)(=O)c1ccc(-c2nnc(NC(=O)c3c[nH]c4ccccc34)o2)cc1	-85	13
COc1ccc(C)cc1NC(=O)c1cc(C)n(CCN(C)C)c1C	3	51*
